# Screening results: PubChem BioAssay, National Center for Advancing Translational Sciences (NCATS)
# Pf growth 96h: Primary qHTS for delayed death inhibitors of the malarial parasite plastid, 96 hour incubation; P. falciparum luciferase reporter growth, 96 h; Potency, µM (top dose mostly 28.7 µM), usual class: inhibitors; hit rate 6.9% among 320,000; AID 504834, 2011
#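 Compounds incubated with erythrocytes infected by luciferase-expressing P. falciparum (2% hematocrit, 0.05% parasitemia final) for 96 hours, 37 C in 5% CO2. Growth inhibition scored as decreased luciferase luminescence.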
# CHX counter: Cycloheximide Counterscreen for Small Molecule Inhibitors of Shiga Toxin; max response, %; hit rate 12% among 300,000; cell reporter, cycloheximide protein synthesis inhibition counterscreen; in the data active means max response mostly above about 13%, no sharp cut-off; inactive means mostly below about 14%; further: read at 38.3 µM for the half of the compounds with a filed dose
# Pf growth 48h: Primary qHTS for delayed death inhibitors of the malarial parasite plastid, 48 hour incubation | P. falciparum luciferase growth in erythrocytes, 48 h | Potency, µM (doses to about 28.7 µM), actives largely listed as inhibitors | hit rate 5.9% among 310,000
#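 Cell-based growth assay: transgenic P. falciparum expressing firefly luciferase, cultured in red cells within RPMI 1640 containing 0.5% w/v Albumax, 24 mM bicarbonate and gentamycin. A drop in luciferase activity indicates inhibition.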
# HCMV antiviral: qHTS Assay for inhibitors of the human cytomegalovirus (HCMV); HFF cells, HCMV-luciferase reporter, 72 h; stronger effect = lower value; activity change, negative = inhibition, % at 57.5 µM; hit rate 4.5% among 410,000; in the data active means activity change below about -60%; inconclusive means no clear call, values can overlap the other calls; inactive means above about -39%
#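 Cell-based, HFFs, 1000 cells/well, 16 h 37C; cpds in DMSO + HCMV-luc, MOI 1 PFU/cell; 72 h 37C; OneGlo luminescence after 5 min RT; norm. to buffer vs Salinomycin 10uM.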
# HCV inh: qHTS Assay for Inhibitors of Hepatitis C Virus (HCV). hit rate 3.4% among 340,000. Huh7.5.1 HCVcc-Cre infection, luciferase reporter, 44 h. Potency, µM (highest dose often 41.8 µM), hits mostly inhibitors. AID 651820, 2012
#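 HCVcc-Cre virus at an moi near 0.5 was added right after compound to cells cultured 4 h from seeding (1,000 cells/well). Luciferase activity was determined 44 h later, 15 min after substrate addition at RT.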
# Shiga toxin inh: A qHTS for Small Molecule Inhibitors of Shiga Toxin | Vero cells, Shiga toxin protein synthesis inhibition reporter | inhibition, % at 38.7 µM | hit rate 9.2% among 290,000 | AID 2315, 2010; in the data active means inhibition mostly above about 28%, no sharp cut-off; inactive means mostly below about 43%
# Numbers stand for hits; 0 = inactive; ? = inconclusive; - = no result given; + = active, no number; [ ] = dose if it differs, or a comment. A selection: hits, their analogues and other compounds. The true share with any hit is near 21%. Unless noted, the call rests on the fitted dose curve; in most records, active means well fitted inhibition curve with a large enough effect; inconclusive means small, poorly fitted or top-dose-only effect, or another doubt; inactive means no such curve, though single readings can be large or run the other way.
SMILES,Pf growth 96h,CHX counter,Pf growth 48h,HCMV antiviral,HCV inh,Shiga toxin inh
Cc1ccc(-c2cc(C(=O)Nc3c(C)n(C)n(-c4ccccc4)c3=O)c3ccccc3n2)cc1,-,-,-,-63,0,-
Cc1ccccc1CN1c2ccccc2-c2nc(SCC(=O)NCc3ccccc3)ncc2S1(=O)=O,-,-,-,0,-,-
COc1cc(C(=O)O/N=C2\C=CC(=O)C(C)=C2)cc(OC)c1OC,?,71.1,?,0,?,101.4
CCOc1ccc(-c2noc(CCC(=O)NC)n2)cc1OCC,0,0,0,0,0,0
CCCOc1ccc(CCc2n[nH]c(=S)n2Cc2ccccc2)cc1,0,0,5.86µM,0,0,0
CC(C)n1c(SCC(=O)N2c3ccccc3Sc3ccccc32)nc2c1c(=O)n(C)c(=O)n2C,0[5.75 µM],0,?,0,11µM,0
O=C(NCc1cn(-c2ccccc2)nc1-c1ccccc1)c1cccc([N+](=O)[O-])c1,0,13,?,0,0,0
COc1cccc(C(=O)Nc2ccc3[nH]ncc3c2)c1,?,24,0,0,0,0
CC1CCCCN1C(=O)CSc1n[nH]c(-c2ccccc2Cl)n1 (configuration not stated),-,-,-,0,-,-
CCc1ccc(NC(=O)c2ccc3c(c2)C(=O)N(CCOC)C3Nc2ccc(CC)cc2)cc1 (configuration not stated),?,23,?,-90,0,67
Cc1nc2c3ccccc3nc(SCC(=O)c3ccc(Cl)cc3)n2n1,?,0,0,0,25.1µM,0
O=C(CSCC(=O)N1CCCc2ccccc21)Nc1nc(-c2ccccc2)cs1,0,18,0,0,?,0
Cc1nc2ccccc2c(=O)n1/N=C/c1ccc2ccccc2c1O,?,46,?,-82,0,74
CCCC(=O)Nc1ccc(NC(=O)c2cccc(OC)c2)nc1,?,33,0,0,0,119
Cc1ccc(Nc2nc(Cl)nc(NC3CCCCC3)n2)cc1,0,25.0,0,0,?,62.4
O=C(Nc1ccccn1)c1cc2ccccc2o1,?,0,0,0,0,0
Brc1cc(-c2ccccc2)nc(-c2ccccc2)n1,-,-,-,0,11.2µM,-
COc1ccc(C2/C=C\CN(CC3CC3)C(Cc3ccccc3)C(=O)N2Cc2ccc(F)cc2)cc1 (configuration not stated),-,0,-,-,-,0
N/C(=N\OC(=O)c1ccc(Br)cc1)c1cccc([N+](=O)[O-])c1,?,26,0,0,0,20
O=C(Cn1cnc2ccccc2c1=O)NCCC(=O)Nc1ccccc1C(F)(F)F,?,0,0,0,0,0
O=C(NCc1cccnc1)c1ccc2c(c1)C(=O)N(Cc1ccccc1)C2=O,4.1µM,0,0,0,0,0
O=C(NC(=S)Nc1ccc(CN2CCOCC2)cc1)c1ccc(-c2ccc(Cl)cc2)o1,?,0,0,0,0,0
CC1CCCC(C)N1C(=O)COC(=O)c1n[nH]c(=O)c2ccccc12 (configuration not stated),0,-,0,0,0,-
COc1cccc(C(=O)Nc2cccc(OCC(=O)O)c2)c1,0,0,-,-,0,0
CCOC(=O)c1cccc(NS(=O)(=O)c2ccc(NC(C)=O)cc2)c1,0,0,-,-87.9,0,0
SMILES,Pf growth 96h,CHX counter,Pf growth 48h,HCMV antiviral,HCV inh,Shiga toxin inh
O=C(CC(c1cccs1)N1Cc2ccccc2C1=O)Nc1cccc(F)c1 (configuration not stated),-,-,-,0,-,-
Cc1csc(=O)n1CC(=O)Nc1nc2ccccc2s1,?,-,0,0,0,-
COc1ccc(/C=N/N=C2\SC(CC(=O)O)C(=O)N2c2ccccc2)cc1 (configuration not stated),1.7µM,0,0,0,0,0
Cc1ccc(C)c(N2CCN(C(=O)c3cc4ccc5cccnc5c4[nH]3)CC2)c1,-,-,-,0,-,-
CCN1CCN(c2cc(C)c3cc(NC(=O)Cc4ccccc4OC)ccc3n2)CC1,?,0,12µM,0,?,0
CCOc1ccc2nc(NC(=O)CSc3ccccc3)sc2c1,-,18.4,0,0,?,0
Cc1cccc(NC(=O)C2CCCN(S(=O)(=O)c3c(C)nn(C)c3C)C2)n1 (configuration not stated),11.7µM,0,0,?,?,0
Fc1ccc(-c2noc3ncnc(N4CCCCC4)c23)cc1,-,-,-,0,-,-
Cc1ccc2c(=O)cc(C(=O)Nc3c(C)n(C)n(-c4ccccc4)c3=O)oc2c1C,-,-,-,0,-,-
CCc1cccc(C)c1NC(=O)CN1C(=O)C2(SCC(=O)N2c2cc(C)cc(C)c2)c2ccccc21 (configuration not stated),-,-,-,0,-,-
CCOc1cccc(CC(=O)NCc2ccc3c(c2)CCN3C(C)=O)c1OCC,-,-,-,0,-,-
CN(C)C(=O)c1c(NC(=O)c2ccco2)sc2c1CCCCC2,0,16.4,0,0,?,0
COc1ccccc1N1CCN(C(=O)c2oc3ccccc3c2N)CC1,-,-,-,0,-,-
COc1ccccc1N1CCN(C(=O)Cn2c(=O)n3nc(-c4cccc(C)c4)nc3c3ccccc32)CC1,-,-,-,0,-,-
O=C(Nc1cccc(Cl)c1)Nc1nnc(CSCCOc2ccc(Cl)cc2)s1,?,0,12µM,-72,2.5µM,0
O=C(O)COc1ccc(/C=N/NC(=O)C(O)(c2ccccc2)c2ccccc2)cc1,0,0,0[0.00184 µM],0,0,0
COc1ccc(-c2cc(C(F)(F)F)nc(-n3nc(C(F)(F)F)cc3C)n2)cc1,-,-,-,0,-,-
COc1ccc(-c2cnnn2-c2ccc(NC(=O)c3ccc(S(=O)(=O)N4CCCCC4)cc3)cc2)cc1OC,1.47µM,0,4.15µM,0,?,0
O=C(CCCn1c(=S)[nH]c2ccccc2c1=O)NC1CCCC1,0.522µM,0,0,0,0,0
COc1ccc(-c2cc(=NCCC(=O)O)c3cc(C)ccc3o2)cc1,?,36,0,0,0,148
CC(C)CCOc1ccc(Cn2c(=O)oc3ccccc32)cc1,-,-,-,0,-,-
CCCCN1C(=O)C(CC(=O)NCC2CCCCC2)CC(C(=O)N(C)C)=C1C (configuration not stated),-,-,-,-105,-,-
O=C(NCc1cccnc1)c1cc(-c2cccs2)on1,-,60,0,0,0,37
C(=N\Nc1ncnc2sc3c(c12)CCC3)/c1ccncc1,0,0,?,?,?,0
COC(=O)c1cccc(NC(=O)c2onc3c2CCCC3)c1,0,99.1,0,0,0,+
SMILES,Pf growth 96h,CHX counter,Pf growth 48h,HCMV antiviral,HCV inh,Shiga toxin inh
O=C(NCc1ccc(F)cc1)C(Cc1ccccc1)n1cccc1 (configuration not stated),0,0,0,0,0,0
O=S(=O)(NN1CCOCC1)c1cc(Cl)cc(Cl)c1O,1.65µM,0,0,0,0,0
Cc1cc(-c2nnc(CCC(=O)NCC(C)c3ccccc3)o2)no1 (configuration not stated),0,0,0,0,0,0
O=C(Nc1ccccn1)C1CCCN(c2ncnc3c2nc2n3CCCCC2)C1 (configuration not stated),0,0,0,?,0,0
CCCCc1nn2c(=O)cc(COC(=O)c3ccc(NC(=O)C(CC)CC)cc3)nc2s1,-,-,-,0,-,-
O=C(NCc1cccnc1)C1CC(c2ccc(F)cc2)=NO1 (configuration not stated),0,0,0,0,0,0
